Data as given in PubChem BioAssay (NCI).
Compounds without any hit were thinned out: in the full panel of roughly 83,000, 20% have a hit.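 Treatment: one concentration, 48 hours, 96-well format. Scoring: percent growth, with anything below 10 considered active.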 Unmarked numbers belong to inactive results. Active and inactive are the calls of the source.

Test system: SK-MEL-5 melanoma
Assay: NCI-60 one-dose screen, 48 h (100 = growth as untreated, 0 = no growth, -100 = all killed)
Conditions: 10 µM unless noted

SMILES | growth
COc1cc2oc(-c3cccc(C(=O)Nc4ccc(Cl)cc4)c3)cc(=O)c2c(OC)c1OC | -60.1% (active)
CS(=O)(=O)c1ccc(-c2cc(-c3nnc(SCC(=O)Nc4ccc(C(=O)/C=C/c5ccc(Cl)cc5)cc4)n3-c3ccccc3)c3ccccc3n2)cc1 | 95.7%
COc1ccccc1OCC(=O)N1CCCCCC1 | 100%
COc1cc2nc(-c3ccc(C(F)(F)F)cc3)cc(OCCCN3CCCCC3)c2cc1OC | 15.5%
COc1ccc2c(Nc3ccc(NS(C)(=O)=O)cc3)c3ccccc3nc2c1 | -94.6% (active)
C=CCn1c(SCC(=O)Nc2ccc(C(=O)/C=C/c3cc(OC)c(OC)c(OC)c3)cc2)nnc1-c1cc(-c2ccc(S(C)(=O)=O)cc2)nc2ccccc12 | 82.7%
CN(C)c1ccc(-c2c(C#N)c(N)n3nc(N)c(C#N)c3c2C#N)cc1 | 71.1%
CCCCCN1C=C/C(=C\C(=O)N(C)c2cccc3ccccc23)c2ccccc21 | 98.3%
CCCCCOc1ccc(/C=N/Nc2cc(C)nc3ccc(Br)cc23)cc1 | 89.1%
COc1cccc(C(Cc2ccccc2)Nc2ccccc2)c1OC (stereo not drawn) | 97.1%
O=S(=O)(O)c1cc(O)c2c(N=Nc3ccc(Nc4ccccc4)c4c(S(=O)(=O)O)cccc34)cc(S(=O)(=O)O)cc2c1 | 109%
COc1cc2c(cc1[N+](=O)[O-])-c1ccc([N+](=O)[O-])cc1/C2=N\O | 75.4%
CS(=O)(=O)OCCN(CCOS(C)(=O)=O)c1ccc(/C=N/Nc2ccc([N+](=O)[O-])cc2[N+](=O)[O-])cc1 | 89.2%
COc1cc2c(cc1[N+](=O)[O-])-c1ccc([N+](=O)[O-])cc1/C2=N/NC(N)=S | 63.1%
CN(C)C(C(N)=O)c1ccc(Cl)cc1 (stereo not drawn) | 101%
CC(C)(C)OC(=O)N1CCN(c2ccc(N)cc2)C(=O)C1 | 99.2%
CC(=O)OCC(=O)C1(O)C(C)CC2C3C=C(C)C4=Cc5c(cnn5-c5ccccc5)CC4(C)C3C(O)CC21C (stereo not drawn) | -14.2% (active)

SMILES | growth
Cc1ccc(C2C3CC4CCCCC4N3[C@@]3(C(=O)Nc4cc(Cl)ccc43)C2C(=O)c2nc3ccccc3[nH]2)cc1 (stereo partly drawn) | 45%
COc1ccc(-n2cc(-c3cc(OC)c(OC)c(OC)c3)n(C(C)=O)c2=O)cc1 | 6.54% (active)
C=C(C)[C@@H]1CC[C@]2(C(=O)N3CCN(C)CC3)CC[C@]3(C)[C@H](CC[C@@H]4[C@@]5(C)CCC(=O)C(C)(C)[C@@H]5CC[C@]43C)[C@@H]12 | 92.1%
NC(=S)N/N=C(/c1ccccc1)c1ccccc1N | 92.3%
COc1ccc(C(=O)c2cc(C)c(OC)c(C)c2)c(OC)c1N(C(=O)C(Cl)Cl)C(=O)C(Cl)Cl | 0.812% (active)
c1ccc(-c2nn(-c3ccccc3)[n+](-c3ccccc3-c3ccccc3)n2)cc1 | -25.8% (active)
COc1ccc2c(c1)OC13Oc4cc(OC)ccc4C=C1CCCC3=C2 | 40.3%
CC(O)(CO)c1ccccc1 (stereo not drawn) | 102%
O=C(Nc1nc(-c2ccccc2Cl)cs1)c1cc(-c2ccccc2)nc2ccc(Cl)cc12 | 43.8%
COC(=O)N[C@H]1CCc2cc(OC)c(OC)c(OC)c2-c2ccc(SC)c(=O)cc21 | -42.9% (active)
CCOC(=O)N1CCc2c(sc3nc4nc[nH]n4c(=O)c23)C1 | 104%
CCOC(=O)c1c(C)nc2c(c1N)C(=O)C(=O)N2Cc1ccc(C(F)(F)F)cc1 | 66.7%
CC(=O)c1cccc(NS(=O)(=O)c2cccc(C(=O)Nc3ccc(Br)cc3)c2)c1 | -13.7% [25 µM] (active)
COc1ccccc1C(C[N+](=O)[O-])c1c(-c2ccccc2)[nH]c2cc(C)ccc12 (stereo not drawn) | 74.9%
CCCC1C(C(=O)OCC)=C(N)Oc2cc(O)ccc21 (stereo not drawn) | 96.5%
Cc1ccc(C(=O)Nc2ccccc2C(=O)N/N=C(\c2ccccc2)c2ccccn2)cc1 | -4.18% (active)
